Assay results from PubChem BioAssay (EPA / NIEHS).
The source made the active and inactive calls. Rule for the calls: active = hit-call score of the fitted dose curve at least 0.9, where 1 is the maximum; inactive = score below 0.9.

Tests used:
[1] = ATG_GLI_CIS: Attagene CIS-FACTORIAL HepG2 Assay for human Zinc Finger Protein GLI1 (AID 2282945); conditions: HepG2, Attagene cis-factorial reporter mRNA, GLI element; actives raise or lower the signal
Procedure, shortened: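 Transiently transfected HepG2 cells report endogenous transcription factor activity via cis-element-driven reporter units. After 24 h compound exposure, reporter mRNA was measured by RT-PCR with capillary electrophoresis; bidirectional fitting against DMSO baseline.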

[2] = ATG_ISRE_CIS: Attagene CIS-FACTORIAL HepG2 Assay for human Interferon Regulatory Factor 1 (IRF1) binding to an Interferon-Stimulated Response Element (ISRE) (AID 2282948); conditions: HepG2 ISRE cis-reporter (Attagene), mRNA transcription readout; actives raise or lower the signal
Procedure, shortened: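 Signal reflects induction or loss of ISRE-linked reporter mRNA in transiently transfected HepG2 cells after a 24 h treatment, detected by fluorescent RT-PCR fragments on capillary electrophoresis and normalised to DMSO.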

[3] = ATG_M_32_CIS: Attagene CIS-FACTORIAL HepG2 Assay for M32 Transcription Factor (Internal Marker) (AID 2282949); conditions: HepG2 Attagene cis-factorial M32 reporter, mRNA; actives raise or lower the signal;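 note: background control marker of the multiplexed CIS panel rather than a real target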
Procedure, shortened: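 Using DMSO as baseline, bidirectional curve fits were applied to reporter mRNA signals. These came from transiently transfected HepG2 cells exposed for 24 h, with RNA analysed by RT-PCR, FAM primer extension, HpaI digestion and CE.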

[4] = ATG_M_06_CIS: Attagene CIS-FACTORIAL HepG2 Assay for M06 Transcription Factor (Internal Marker) (AID 2282950); conditions: HepG2 Attagene CIS-FACTORIAL M06 internal marker reporter; actives raise or lower the signal
Procedure, shortened: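 Terse: HepG2, transient MRTU transfection (FuGene 6), 24 h dosing; total RNA, oligo(dT) RT, PCR, FAM label, HpaI cut, capillary electrophoresis; bidirectional fit vs DMSO baseline; background-control endpoint.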

[5] = target: Hypoxia-inducible factor 1-alpha (Homo sapiens) (UniProt Q16665); experiment: ATG_HIF1a_CIS: Attagene CIS-FACTORIAL HepG2 Assay for human Hypoxia Inducible Factor 1 (HIF1A) (AID 2282951); conditions: HepG2 Attagene cis-factorial HIF1a reporter transcription; actives raise or lower the signal
Sequence of Hypoxia-inducible factor 1-alpha (Homo sapiens) (Q16665 whole entry, looked up, the tested form may be a part): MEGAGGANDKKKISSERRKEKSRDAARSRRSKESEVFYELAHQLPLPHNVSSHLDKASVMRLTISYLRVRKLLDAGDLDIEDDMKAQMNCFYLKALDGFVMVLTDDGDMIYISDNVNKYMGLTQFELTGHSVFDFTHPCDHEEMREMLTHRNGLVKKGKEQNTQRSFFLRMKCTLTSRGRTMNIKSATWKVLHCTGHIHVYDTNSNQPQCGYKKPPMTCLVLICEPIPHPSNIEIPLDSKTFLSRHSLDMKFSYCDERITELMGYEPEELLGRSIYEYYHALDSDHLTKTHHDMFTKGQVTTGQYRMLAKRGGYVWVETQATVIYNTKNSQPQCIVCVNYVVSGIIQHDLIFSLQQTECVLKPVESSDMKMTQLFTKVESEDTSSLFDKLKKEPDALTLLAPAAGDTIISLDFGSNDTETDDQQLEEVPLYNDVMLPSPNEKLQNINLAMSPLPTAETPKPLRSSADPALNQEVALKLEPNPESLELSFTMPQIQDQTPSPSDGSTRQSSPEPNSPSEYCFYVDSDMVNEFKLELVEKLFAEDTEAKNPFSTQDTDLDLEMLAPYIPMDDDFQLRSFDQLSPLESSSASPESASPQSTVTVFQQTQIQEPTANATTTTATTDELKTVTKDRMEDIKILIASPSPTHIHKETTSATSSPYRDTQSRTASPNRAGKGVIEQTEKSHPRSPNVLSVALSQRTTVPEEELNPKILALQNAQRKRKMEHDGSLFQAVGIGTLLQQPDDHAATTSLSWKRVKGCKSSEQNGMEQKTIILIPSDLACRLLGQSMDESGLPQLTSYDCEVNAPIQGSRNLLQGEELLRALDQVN
Procedure, shortened: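 Transient MRTU transfection of human HepG2 liver cells, 24 h compound treatment, then total RNA isolation, oligo(dT) reverse transcription, PCR amplification, fluorescent labelling and capillary electrophoresis of reporter fragments. Gain or loss relative to DMSO.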

[6] = target: Hepatocyte nuclear factor 6 (Homo sapiens) (UniProt Q9UBC0); experiment: ATG_HNF6_CIS: Attagene CIS-FACTORIAL HepG2 Assay for human Hepatocyte Nuclear Factor 6 (HNF6) (AID 2282952); conditions: HepG2 Attagene cis-factorial HNF6 reporter transcription; actives raise or lower the signal
Sequence of Hepatocyte nuclear factor 6 (Homo sapiens) (Q9UBC0 whole entry, looked up): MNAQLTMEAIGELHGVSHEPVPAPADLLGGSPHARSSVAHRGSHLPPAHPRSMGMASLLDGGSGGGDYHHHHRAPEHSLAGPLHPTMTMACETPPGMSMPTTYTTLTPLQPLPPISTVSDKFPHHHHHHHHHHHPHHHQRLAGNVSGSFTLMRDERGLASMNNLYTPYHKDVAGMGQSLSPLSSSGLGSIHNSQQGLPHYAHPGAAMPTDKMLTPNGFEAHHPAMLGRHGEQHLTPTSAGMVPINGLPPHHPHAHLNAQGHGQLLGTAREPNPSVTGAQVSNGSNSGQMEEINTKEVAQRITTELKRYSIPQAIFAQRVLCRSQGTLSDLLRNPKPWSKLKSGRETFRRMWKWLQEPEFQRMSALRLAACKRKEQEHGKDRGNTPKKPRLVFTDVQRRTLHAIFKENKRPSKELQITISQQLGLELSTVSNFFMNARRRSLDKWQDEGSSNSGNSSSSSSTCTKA
Procedure, shortened: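 Endogenous transcription factor activity in human HepG2 liver cells was captured through cis-regulated reporter constructs. After 24 h treatment, reporter mRNA was measured by RT-PCR with capillary electrophoresis, and activity was fitted in both directions relative to DMSO.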

[7] = target: Heat shock factor protein 1 (Homo sapiens) (UniProt Q00613); experiment: ATG_HSE_CIS: Attagene CIS-FACTORIAL HepG2 Assay for human Heat Shock Transcription Factor 1 (HSE) (AID 2282953); conditions: HepG2 HSE cis-reporter, Attagene RNA transcription; actives raise or lower the signal
Sequence of Heat shock factor protein 1 (Homo sapiens) (Q00613 whole entry, looked up, the tested form may be a part): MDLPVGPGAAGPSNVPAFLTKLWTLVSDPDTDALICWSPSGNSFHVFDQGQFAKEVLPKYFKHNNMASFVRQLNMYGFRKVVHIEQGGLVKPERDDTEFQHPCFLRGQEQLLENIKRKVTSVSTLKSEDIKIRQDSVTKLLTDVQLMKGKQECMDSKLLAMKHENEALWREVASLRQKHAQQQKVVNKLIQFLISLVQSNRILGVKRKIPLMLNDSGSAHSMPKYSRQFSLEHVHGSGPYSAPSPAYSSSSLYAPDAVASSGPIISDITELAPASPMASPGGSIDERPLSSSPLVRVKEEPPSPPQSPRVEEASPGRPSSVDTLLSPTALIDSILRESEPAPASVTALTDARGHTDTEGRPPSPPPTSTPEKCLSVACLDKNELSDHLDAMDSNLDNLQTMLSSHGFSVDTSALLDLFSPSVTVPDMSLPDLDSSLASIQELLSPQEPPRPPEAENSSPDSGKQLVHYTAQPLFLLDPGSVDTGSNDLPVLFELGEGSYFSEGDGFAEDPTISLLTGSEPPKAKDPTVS
Procedure, shortened: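 Read-out: fluorescence of reporter-specific RT-PCR fragments separated by capillary electrophoresis. HepG2 carrying transfected cis-element reporter units; 24 h dosing; activity fitted in both directions relative to DMSO baseline.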

[8] = ATG_MRE_CIS: Attagene CIS-FACTORIAL HepG2 Assay for human Metal Responsive Element (MRE) (AID 2282954); conditions: HepG2 MRE cis-reporter transcription, Attagene multiplex; actives raise or lower the signal
Procedure, shortened: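 RT-PCR/capillary electrophoresis readout of reporter mRNA, 24 h post-dosing, in HepG2 cells transfected with multiplexed cis-regulated reporter constructs. Gain or loss of signal fitted bidirectionally against DMSO baseline.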

[9] = target: Paired box protein Pax-6 (Homo sapiens) (UniProt P26367); experiment: ATG_Pax6_CIS: Attagene CIS-FACTORIAL HepG2 Assay for human Paired Box 6 (PAX6) (AID 2282956); conditions: HepG2 CIS-FACTORIAL PAX6 reporter transcription, RNA readout; actives raise or lower the signal
Sequence of Paired box protein Pax-6 (Homo sapiens) (P26367 whole entry, looked up): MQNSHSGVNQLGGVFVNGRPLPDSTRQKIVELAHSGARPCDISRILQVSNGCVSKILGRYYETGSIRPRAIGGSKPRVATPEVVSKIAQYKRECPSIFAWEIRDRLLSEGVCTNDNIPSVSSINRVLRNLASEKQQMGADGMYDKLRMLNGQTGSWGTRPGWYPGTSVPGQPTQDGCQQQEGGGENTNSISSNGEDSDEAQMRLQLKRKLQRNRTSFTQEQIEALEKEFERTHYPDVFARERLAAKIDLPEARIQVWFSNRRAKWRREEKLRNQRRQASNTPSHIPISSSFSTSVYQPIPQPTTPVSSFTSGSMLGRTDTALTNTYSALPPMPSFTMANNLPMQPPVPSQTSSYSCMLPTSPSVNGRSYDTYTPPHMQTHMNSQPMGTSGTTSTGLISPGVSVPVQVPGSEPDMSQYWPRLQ
Procedure, shortened: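 Values derive from bidirectional curve fitting of reporter mRNA signal relative to DMSO. HepG2 cells bearing transfected cis-regulated MRTUs were exposed for 24 h; transcripts were read by RT-PCR and capillary electrophoresis.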

[10] = ATG_PXRE_CIS: Attagene CIS-FACTORIAL HepG2 Assay for human Pregnane X Receptor Element (PXRE) (AID 2282957); conditions: HepG2 Attagene CIS-FACTORIAL PXRE reporter, mRNA; actives raise or lower the signal
Procedure, shortened: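 Endogenous transcription factor activity in HepG2 was gauged through induction of reporter mRNA driven by a cis-regulating promoter element, sampled 24 h post-treatment. Activity was fitted in both directions against DMSO negative control.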

[11] = ATG_Sox_CIS: Attagene CIS-FACTORIAL HepG2 Assay for human SRY-box transcription factor (SOX) (AID 2282960); conditions: HepG2 Attagene cis-factorial SOX reporter, mRNA; actives raise or lower the signal
Procedure, shortened: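 Endogenous factor activity in human liver HepG2 cells carrying transfected cis-regulated reporter units. RNA taken 24 h post-dose, reverse-transcribed, PCR-amplified and sized by capillary electrophoresis. Gain or loss of signal fitted relative to DMSO.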

[12] = target: Transcription factor Sp1 (Homo sapiens) (UniProt P08047); experiment: ATG_Sp1_CIS: Attagene CIS-FACTORIAL HepG2 Assay for human Specificity Protein 1 (Sp1) (AID 2282961); conditions: HepG2 Sp1 cis-reporter transcription, actives raise or lower the signal
Sequence of Transcription factor Sp1 (Homo sapiens) (P08047 whole entry, looked up): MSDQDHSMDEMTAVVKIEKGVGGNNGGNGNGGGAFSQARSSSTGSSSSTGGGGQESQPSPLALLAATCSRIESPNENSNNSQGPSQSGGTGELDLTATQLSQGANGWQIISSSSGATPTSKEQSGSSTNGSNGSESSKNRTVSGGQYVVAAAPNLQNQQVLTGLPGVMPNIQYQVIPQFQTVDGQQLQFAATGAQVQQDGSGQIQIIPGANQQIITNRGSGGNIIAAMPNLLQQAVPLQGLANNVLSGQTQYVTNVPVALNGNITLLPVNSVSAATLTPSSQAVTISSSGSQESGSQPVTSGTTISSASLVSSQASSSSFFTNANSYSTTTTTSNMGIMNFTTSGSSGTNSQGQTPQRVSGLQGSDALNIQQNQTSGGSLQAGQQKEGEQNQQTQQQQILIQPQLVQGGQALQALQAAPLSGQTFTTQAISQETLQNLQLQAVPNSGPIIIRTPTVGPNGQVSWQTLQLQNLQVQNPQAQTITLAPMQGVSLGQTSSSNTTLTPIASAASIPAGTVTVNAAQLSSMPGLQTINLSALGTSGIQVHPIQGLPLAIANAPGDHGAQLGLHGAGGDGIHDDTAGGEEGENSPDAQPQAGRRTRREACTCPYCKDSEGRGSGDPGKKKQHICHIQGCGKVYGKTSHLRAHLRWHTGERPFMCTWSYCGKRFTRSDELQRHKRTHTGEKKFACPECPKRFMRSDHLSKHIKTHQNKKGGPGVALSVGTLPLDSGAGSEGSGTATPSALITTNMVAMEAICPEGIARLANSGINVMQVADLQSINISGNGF
Procedure, shortened: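 Transient MRTU-transfected HepG2, 24 h compound exposure. Total RNA → oligo(dT) RT → PCR of reporter → 6-FAM primer extension → HpaI digest → CE. Endpoint fitted both directions vs DMSO.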

[13] = ATG_SREBP_CIS: Attagene CIS-FACTORIAL HepG2 Assay for human Sterol Regulatory Element Binding (SREBP) (AID 2282962); conditions: HepG2 Attagene cis-factorial SREBP reporter, mRNA; actives raise or lower the signal
Procedure, shortened: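 Values derive from bidirectional curve fitting with DMSO as baseline. The underlying measurement is reporter mRNA from cis-element-regulated units in transiently transfected HepG2, quantified by RT-PCR and capillary electrophoresis after 24 h exposure.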

[14] = target: Signal transducer and activator of transcription 3 (Homo sapiens) (UniProt P40763); experiment: ATG_STAT3_CIS: Attagene CIS-FACTORIAL HepG2 Assay for human Signal Transducer and Activator of Transcription 3 (STAT3) (AID 2282963); conditions: HepG2, Attagene cis-factorial STAT3 reporter transcription; actives raise or lower the signal
Sequence of Signal transducer and activator of transcription 3 (Homo sapiens) (P40763 whole entry, looked up, the tested form may be a part): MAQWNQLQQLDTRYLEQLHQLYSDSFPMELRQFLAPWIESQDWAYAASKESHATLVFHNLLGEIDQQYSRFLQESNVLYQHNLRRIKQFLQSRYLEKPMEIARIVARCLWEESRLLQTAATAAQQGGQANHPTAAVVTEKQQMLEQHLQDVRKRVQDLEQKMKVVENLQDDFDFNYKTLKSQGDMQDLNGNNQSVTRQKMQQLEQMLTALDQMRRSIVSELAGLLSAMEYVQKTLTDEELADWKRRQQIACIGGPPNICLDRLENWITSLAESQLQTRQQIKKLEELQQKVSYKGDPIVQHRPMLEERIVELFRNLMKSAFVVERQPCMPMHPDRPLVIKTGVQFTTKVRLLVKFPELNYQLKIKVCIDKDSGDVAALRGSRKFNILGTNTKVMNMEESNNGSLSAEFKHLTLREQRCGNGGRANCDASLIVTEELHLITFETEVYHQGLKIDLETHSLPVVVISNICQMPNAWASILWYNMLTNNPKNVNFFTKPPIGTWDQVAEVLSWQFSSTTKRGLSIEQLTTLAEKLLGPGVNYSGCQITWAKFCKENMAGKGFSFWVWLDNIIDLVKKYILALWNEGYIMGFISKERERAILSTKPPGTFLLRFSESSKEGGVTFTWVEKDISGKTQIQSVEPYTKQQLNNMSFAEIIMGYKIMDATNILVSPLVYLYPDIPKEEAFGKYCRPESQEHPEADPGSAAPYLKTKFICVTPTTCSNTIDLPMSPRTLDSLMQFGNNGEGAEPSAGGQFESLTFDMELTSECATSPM
Procedure, shortened: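 Readout: fluorescent reporter mRNA fragments resolved by capillary electrophoresis. Setup: HepG2 transfected with MRTUs reporting endogenous transcription-factor activity, dosed 24 h. Gain or loss of signal fitted bidirectionally against DMSO control.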

[15] = ATG_TA_CIS: Attagene CIS-FACTORIAL HepG2 Assay for human TA Basal Promoter (AID 2282964); conditions: HepG2 Attagene CIS-factorial TA basal promoter reporter; actives raise or lower the signal
Procedure, shortened: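 Transfected HepG2, 24 h compound exposure; RNA → RT-PCR → FAM primer extension → HpaI cut → CE fluorescence. Gain/loss-of-signal fitted against DMSO negative control. Background-control readout.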

[16] = ATG_GRE_CIS: Attagene CIS-FACTORIAL HepG2 Assay for human Glucocorticoid Response Elements (GRE) (AID 2282947); conditions: HepG2 GRE cis-reporter, Attagene multiplex mRNA; actives raise or lower the signal
Procedure, shortened: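 Read-out: fluorescent reporter-transcript fragments separated by capillary electrophoresis after RT-PCR. Transiently transfected HepG2 cells carrying cis-element-driven reporter units were dosed for 24 h; gain or loss of signal fitted against DMSO control.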

[17] = ATG_PPRE_CIS: Attagene CIS-FACTORIAL HepG2 Assay for human Peroxisome Proliferator-activated Response Element (PPRE) (AID 2282958); conditions: HepG2 PPRE cis-element reporter, Attagene transcription factor profiling; actives raise or lower the signal
Procedure, shortened: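 HepG2, transient MRTU transfection (cis promoter elements, endogenous TFs). 24 h dosing. RNA → oligo(dT) RT → PCR → 6-FAM primer extension → HpaI digest → CE. Bidirectional fit vs DMSO.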

[18] = ATG_RORE_CIS: Attagene CIS-FACTORIAL HepG2 Assay for human RAR-related Orphan Receptor Element (RORE) (AID 2282959); conditions: HepG2 Attagene cis-factorial RORE reporter, mRNA; actives raise or lower the signal
Procedure, shortened: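 Transient MRTU transfection of human HepG2 liver cells (FuGene 6); 24 h compound exposure; TriZol RNA, oligo(dT) RT, PCR, FAM labeling, HpaI cut, CE fragment analysis. DMSO = negative control/baseline.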

[19] = ATG_PBREM_CIS: Attagene CIS-FACTORIAL HepG2 Assay for human Phenobarbital-responsive Enhancer Module (PBREM) (AID 2282955); conditions: HepG2 PBREM cis-reporter, Attagene multiplexed transcription; actives raise or lower the signal
Procedure, shortened: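 Endogenous transcription factors in human liver HepG2 cells drive a PBREM cis-element reporter, whose transcript level after 24 h treatment is quantified by RT-PCR with capillary electrophoresis; activity fitted in both directions against DMSO.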

Measured: AC50

CCCCCCCCCCCCCCO
active: [6] 177 µM | [7] 117 µM | [10] 100 µM | [13] 171 µM | [14] 158 µM
inactive: [1] | [2] | [3] | [4] | [5] | [8] | [9] | [11] | [12] | [15]

CCCCOC(=O)c1ccccc1
inactive: [1] | [16] | [2] | [3] | [4] | [5] | [6] | [8] | [9] | [10] | [17] | [18] | [11] | [12] | [13] | [14] | [15]

NNC(=O)c1ccncc1
inactive: [1] | [16] | [2] | [3] | [4] | [6] | [7] | [8] | [19] | [9] | [10] | [17] | [18] | [11] | [12] | [13] | [14] | [15]

c1ccc(C(O[C@@H]2CCCN(CCc3ccc4c(c3)OCO4)C2)c2ccccc2)cc1
inactive: [1] | [16] | [2] | [3] | [4] | [6] | [17] | [18] | [11] | [12] | [14]
active: [5] 47.1 µM | [7] 55 µM | [8] 33 µM | [9] 44.3 µM | [10] 0.514 µM | [13] 10.7 µM | [15] 55.3 µM

CC(=O)c1ccccc1
inactive: [1] | [2] | [3] | [4] | [5] | [6] | [7] | [8] | [19] | [9] | [10] | [17] | [11] | [12] | [13] | [14] | [15]

Cc1ccc(S(=O)(=O)NC(=O)NN2CCCCCC2)cc1
inactive: [1] | [16] | [2] | [3] | [4] | [6] | [7] | [8] | [19] | [9] | [10] | [17] | [18] | [11] | [12] | [13] | [14] | [15]

NC(=O)NN=Cc1ccc([N+](=O)[O-])o1
inactive: [1] | [16] | [2] | [3] | [4] | [6] | [7] | [8] | [19] | [9] | [10] | [17] | [18] | [11] | [12] | [13] | [14] | [15]

NC(N)=O
inactive: [1] | [2] | [3] | [4] | [5] | [6] | [7] | [8] | [19] | [9] | [10] | [17] | [18] | [11] | [12] | [13] | [14] | [15]

CC1(C)C(=O)N(Cl)C(=O)N1Cl
inactive: [1] | [16] | [2] | [3] | [4] | [5] | [6] | [7] | [8] | [9] | [10] | [18] | [11] | [12] | [13] | [14] | [15]

O=C(O)CO
inactive: [1] | [2] | [3] | [4] | [5] | [6] | [7] | [8] | [19] | [9] | [10] | [17] | [18] | [11] | [12] | [13] | [14] | [15]

C[C@]12C=CC(=O)C=C1CC[C@H]1[C@@H]3C[C@@H](O)[C@](O)(C(=O)CO)[C@@]3(C)C[C@H](O)[C@@]12F
inactive: [1] | [2] | [3] | [4] | [5] | [6] | [7] | [8] | [9] | [10] | [17] | [18] | [11] | [12] | [13] | [14] | [15]
active: [16] 0.14 µM

O=c1[nH]cnc2c1ncn2[C@H]1CC[C@@H](CO)O1
inactive: [1] | [16] | [2] | [3] | [4] | [5] | [6] | [8] | [19] | [9] | [10] | [17] | [18] | [11] | [12] | [13] | [14] | [15]

C=CN1CCCC1=O
inactive: [1] | [2] | [3] | [4] | [5] | [6] | [7] | [8] | [19] | [9] | [10] | [17] | [18] | [11] | [12] | [13] | [14] | [15]

CCCCCCCC1CCC(=O)O1 (configuration not stated)
inactive: [1] | [16] | [2] | [3] | [4] | [5] | [7] | [8] | [19] | [9] | [10] | [17] | [18] | [11] | [12] | [13] | [14] | [15]

Cn1cc[nH]c1=S
inactive: [1] | [2] | [3] | [4] | [7] | [8] | [19] | [9] | [10] | [17] | [18] | [11] | [12] | [13] | [14] | [15]
